Source: the supplement of paper PMC6555819

system: VDR:RXRa (NR concentration 270 nM, RXRa partner concentration 90 nM); test: PBM binding z-score (relative to random genomic background probes); higher = stronger binding; sequences stand for … in GC…GCGATTGACAGCGTAGAATGAAGG
Protocol: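 Protein-binding microarray (Agilent 4x180K custom design, double-stranded 60-nt probes: 5' GC cap, 34-nt variable region, 24-nt constant primer region; full probe sequence given). Purified or IVT nuclear receptor:RXRα heterodimers (3:1 NR:RXRα, mostly 270:90 nM) or homodimers were incubated for 1 h in PBS with 2% milk and no ligand, then detected with Alexa488 antibodies. Fluorescence from o1-orientation probes (~5 replicates averaged) was converted to z-scores against 500 random hg19 background probes. Variable regions are seed direct-repeat (DR0–DR5) sites, all their single-nucleotide variants and half-site ablations.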

Row | Sequence | PBM binding z-score
1 | GCAGACAGGTGAAACTCAGGTAACTCAGGGTGGC | -0.101
2 | TCATATAGGTAAAGCTGAAAGTCGAACGATATGA | 0.186
3 | CGTCAAGGTTCAAGGTAACGTAACAGAAAGCAGC | 3.05
4 | TCGTGTAGGTTAGGGGCATTCAGAATGGCGTCGA | 0.914
5 | GCATATAGGTAAGACAAGGTGAAAGTCCGATTGT | 0.0453
6 | AATACAGGGTCATCGTAGGCCATAGTACGCACAG | 5.58
7 | AGAATGACGTTATTAAGATCAGGGAATTGCGGTC | -0.00436
8 | ACTAGTAGTTGAGACGAGGGCAACCGATAGGTTG | 0.766
9 | ATATGTAGGTTATCTGGTCATTCAGTTTGCGCAT | 2.12
10 | ACTAGCAGGCCAAGGGTCACTCAAGATTAGTCCG | 2.61
11 | TCTTGTAGATCAGCCGGTTAAGAAAGCTGGCCAA | -0.00365
12 | CAAACTAGGTCAAGCTCAAAGTCGGTTTGTGCCA | 1.7
13 | CCTATTGGGCCACGAAAGGTCATTGATTCAGTGA | 4.16
14 | ATATGTAGGTTATCGGCTCATTCAGTTTGCGCAT | 0.802
15 | CAAACTAGGTCACGAAAGGTCAAAGGCGAATGAC | 6.79
16 | CGTCCAAGGTCAGAGAGGTTAGTGAATGCCGAGT | 5.8
17 | CCTAGCAGGCCAGAGTCACTCAAGCATTTCGCTT | -0.665
18 | TAGCCTACGTCATGCGGGCCAGTATAGTGTCGGC | -0.879
19 | CGTCCAAGCTCAAGGTCAGTGAAAGAGACTCGAA | 1.18
20 | CCGACTGGTGCAAGGTTACCATAACGCACAGCCA | 0.278

Row | Sequence | PBM binding z-score
21 | AGGCAAAGTTCACTAGGTAACGTAAGATTCAGCT | 3.88
22 | TAGCCTAGGTCAGATCGGGCCTGTATACGCTATA | 0.0712
23 | CCTGCTAGGGCATGGTCAGCTAATCTACAGTATG | -0.579
24 | CGTCCAAGCTCATAGGAGGTCAGTGAAGACAGAT | 1.69
25 | CCAGACAGGTGAAAGGCAACTCAGTCTGGTACGC | -0.108
26 | ACTTACGGGTAAACGAGGTTATAGCACGCGTATA | 4.1
27 | CGTACAAGGTCAATGCTAGGTCAGTGAAAGCATT | 5.24
28 | CCTGCTAGGTCATGGTAAGCTAATCTACAGTATG | 1.49
29 | TCTTGAAGATCAAGCAGGTTAAGAAAGCCTGAGT | 0.401
30 | CAAACTAAGTCAAGAGGTCAAAGTCCGCTTCCCG | 5.15
31 | CTACCAAGGTGACCAAGGTCGTTGATTACTATTC | 5.32
32 | GATACAGGGTCAGCTAGAGGCCAGGGTATGGAAA | 3.14
33 | CGAACTATGTCATTGACAGGACAGTGAATAGTAA | 0.154
34 | ACAGACAGGTGAGTGAAGATAACTCAGCTGGACG | -0.413
35 | ATCTCTAGGTAACAAGTTCAGTGACAGAGAGGAC | 1.97
36 | CAGCCTAGGTCACGGCCAGTATAGGAGGAACGTT | 2.68
37 | AATACAGGGTCATCGTAGCCCAGAGTACGCACAG | 4.83
38 | CCTACTGGGCTATTCAGAGGTCATTGATCATATG | 3.57
39 | TCAGACAGGTGAAGGTAACTTAGGTACGCAGTCG | 1.02
40 | CGTCCAAGGACAAAGGTCAGTGAAGAGATGACGG | 2.64
